ALOX12 inh: Primary qHTS assay for inhibitors of human arachidonate 12S-lipoxygenase (ALOX12): Round 2; purified 12hLO, xylenol orange hydroperoxide absorbance; Potency, µM (doses to about 108 µM), inactives show at the highest dose activity change, negative = inhibition, most hits filed as inhibitors; hit rate 1.1% among 580,000; AID 1671190, 2021; also: potency is read from the fitted curve at half-maximal effect
Target sequence (P18054 whole entry, looked up): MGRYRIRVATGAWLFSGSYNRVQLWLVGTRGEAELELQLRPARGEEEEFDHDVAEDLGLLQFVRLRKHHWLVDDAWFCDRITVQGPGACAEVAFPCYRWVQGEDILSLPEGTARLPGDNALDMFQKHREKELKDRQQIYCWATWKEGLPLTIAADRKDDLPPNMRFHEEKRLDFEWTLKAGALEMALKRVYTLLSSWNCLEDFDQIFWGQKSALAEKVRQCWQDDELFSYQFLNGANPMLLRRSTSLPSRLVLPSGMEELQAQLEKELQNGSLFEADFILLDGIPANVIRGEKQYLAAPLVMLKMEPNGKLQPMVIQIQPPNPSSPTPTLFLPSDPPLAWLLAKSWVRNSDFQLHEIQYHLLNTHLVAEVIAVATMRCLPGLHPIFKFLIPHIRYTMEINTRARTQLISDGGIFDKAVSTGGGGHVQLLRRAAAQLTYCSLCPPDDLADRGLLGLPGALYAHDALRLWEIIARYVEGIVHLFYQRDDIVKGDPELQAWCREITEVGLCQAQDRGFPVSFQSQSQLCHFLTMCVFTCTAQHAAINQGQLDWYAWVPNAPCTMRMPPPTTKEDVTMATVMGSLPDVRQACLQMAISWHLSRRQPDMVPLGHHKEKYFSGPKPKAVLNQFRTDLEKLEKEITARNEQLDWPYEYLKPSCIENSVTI
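Hydroperoxide product was detected by ferrous iron/xylenol orange as the 573 to 405 nm absorbance ratio. Arachidonic acid at 40 uM (final) was turned over for 30 min at room temperature by 150 nM human 12hLO, pH 7.0 Hepes buffer, after 15 min compound preincubation.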
HT1080NT lethal: qHTS for induction of synthetic lethality in tumor cells producing 2HG: qHTS for the HT-1080-NT fibrosarcoma cell line; Potency, µM (doses to about 46.1 µM), for the others: at the top dose activity, negative = less viability, usual class: cytotoxic; HT-1080-NT fibrosarcoma viability, CellTiter-Glo ATP luminescence, 48 h; hit rate 1.6% among 360,000;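 also: NT is the 2HG producing partner of a matched IDH1 knockdown line; potency is read from the fitted curve at half-maximal effect; 0% = DMSO-treated cells and -100% = media-only wells without cells; nearly all actives have a fitted effect of over 55% in size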
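Fibrosarcoma NT cells, 750 per well in 5% FBS RPMI, were exposed to compound for 48 hours. Viability: CellTiter-Glo luminescence.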
HT1080 IDH1KD tx: qHTS for induction of synthetic lethality in tumor cells producing 2HG: qHTS for the HT-1080-IDH1KD cell line; HT-1080 IDH1 knockdown viability, ATP luminescence, 48 h; Potency, µM (highest dose often 46.1 µM), for inactives: at the top dose activity, negative = toxicity, most hits filed as cytotoxic; hit rate 2% among 360,000; AID 686971, 2013;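 also: potency is read from the fitted curve at half-maximal effect; 0% = DMSO wells and -100% = cell-free medium wells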
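Cytotoxicity counter-line: IDH1KD HT-1080, 48 h, CellTiter-Glo. Curves classed by r2, magnitude and activity.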
DT40 TDP1 no CPT: qHTS for Inhibitors of human tyrosyl-DNA phosphodiesterase 1 (TDP1): qHTS in cells in absence of CPT. AID 686978, 2013. hit rate 15% among 420,000. DT40 Tdp1-/- hTDP1 cells, no CPT, ATP luminescence, 48 h. Potency, µM (top dose mostly 46.2 µM), for inactives: at the top dose activity change, negative = growth inhibition, actives largely listed as inhibitors; also: potency is read from the fitted curve at half-maximal effect; nearly all actives have a fitted effect of over 55% in size
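Chicken DT40 Tdp1-/- cells stably complemented with human TDP1 were seeded at 400 cells/well with DMSO in place of 20 nM camptothecin. After compound pinning, cells grew at least 48 hr at 37 °C; viability read by CellTiter-Glo luminescence.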
IL-1B inflam inh: qHTS for Inhibitors of Inflammasome Signaling: IL-1-beta AlphaLISA Primary Screen; hit rate 4.7% among 360,000; activity change, % at 57.5 µM; THP-1 LPS/ATP IL-1B secretion, AlphaLISA, 16 h; active compounds read low; in the data active = activity change below about -50%; inconclusive = mostly about -30% to -49%
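Secreted IL-1B measured by AlphaLISA bead assay after 16 h compound exposure of THP-1 cells; compounds (final up to 57.5 uM) added 1 h before LPS (250 ng/mL) and ATP (1.25 mM) stimulation; lower signal means less secretion.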
TDP1 cell CPT: qHTS for Inhibitors of human tyrosyl-DNA phosphodiesterase 1 (TDP1): qHTS in cells in presence of CPT; AID 686979, 2013; hit rate 12% among 420,000; chicken DT40 Tdp1-/-;hTDP1 cells + 20 nM CPT, ATP luminescence, 48 h; Potency, µM (highest dose often 46.2 µM), for inactives: at the top dose activity change, negative = growth inhibition, hits mostly inhibitors; also: potency is read from the fitted curve at half-maximal effect; nearly all actives have a fitted effect of over 55% in size
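Chicken DT40 Tdp1-/- cells complemented with human TDP1, 400 cells/well, exposed to compounds plus 20 nM camptothecin for at least 48 h at 37 C; viability read as ATP content by CellTiter-Glo luminescence.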
* = called active by the depositor; ? = inconclusive; nt = not tested or not shown; [ ] = another dose, or the depositor's remark. The full list was thinned out, with hits kept by preference. Unless noted, calls follow the shape of the dose curve; as a rule, active = well fitted curve in the direction sought with a large enough effect; inconclusive = small, poorly fitted or top-dose-only effect, or another doubt; inactive = no such curve, though single readings can be large; an effect the other way counts as inactive or inconclusive. Unless noted, % is scaled to controls: 0 for no effect and ±100 for the full control effect.

SMILES	ALOX12 inh	HT1080NT lethal	HT1080 IDH1KD tx	DT40 TDP1 no CPT	IL-1B inflam inh	TDP1 cell CPT
CCC(C)CCN1C(Nc2ccccc2)=NC[C@@H]1CC(C)C (stereo partly drawn)	32%	-1%	4%	16µM*	-29	16µM*
CCOC(=O)C1=CC[C@@H](c2ccccc2)N(S(=O)(=O)c2ccc(C)cc2)[C@H]1C	21%	-10%	?	23µM*	53	?
Cc1cc(C)cc(NS(=O)(=O)c2ccc(-c3cnc(C)o3)cc2)c1	8%	nt	nt	nt	nt	nt
COc1ccccc1C(=O)Nc1sc2c(c1C(N)=O)CCC(C)C2 (stereo not drawn)	-18%	nt	nt	nt	nt	nt
COc1ccccc1-c1noc(CSc2nc3ccc(C)cc3[nH]2)n1	1%	nt	nt	16µM*	nt	?
Cc1sc2ncn(CC(=O)NCCCC(=O)N3CCC(C)CC3)c(=O)c2c1C	5%	10%	16%	-18%	15	5%
Cc1nc2c(c(C)nn2-c2ccccc2)c(C)c1CCC(=O)Nc1ccc(CN2CCCC2)cc1	0%	15µM*	21µM*	?	-97*	16µM*
COc1cccc(CNS(=O)(=O)c2ccc3c(c2)OCCO3)c1	-4%	nt	nt	nt	nt	nt
COc1ccc(NC(=S)NCc2ccco2)cc1	0%	15%	13%	-24%	-5	-8%
O=[N+]([O-])c1ccc(NC(c2ccccc2)c2ccc3cccnc3c2O)cc1 (stereo not drawn)	?	?	?	4.6µM*	73	3.3µM*
CS(=O)(=O)c1cccc(C(=O)N2CCN(C(=O)c3ccccc3)CC2)c1	23%	nt	nt	nt	nt	nt
O=C(OCc1ccc(F)cc1Cl)c1ccc(C2Nc3ccccc3S(=O)(=O)N2)cc1 (stereo not drawn)	97%	nt	nt	nt	nt	nt
COc1ccccc1-n1cc2c(c1-c1ccc(C)cc1)c(=O)n(C)c(=O)n2C	-28%	nt	nt	nt	nt	nt
COc1cc(/C(C)=N/NC(=S)NC(C)C)cc(OC)c1OC	?	-4%	-10%	1.2µM*	?	1.3µM*
O=C(O)C[C@@H]1CCN(C(=O)C2CCC2)C[C@@H]1CCN1CCC(n2c(=O)[nH]c3ccccc32)CC1	18%	nt	nt	nt	nt	nt
CNC(=S)N/N=C(\C)c1ccc2c(c1)OCO2	13%	14%	12%	?	?	21%
Cc1ccc(Cc2nc3ccccc3n2C(CCc2ccccc2)c2nc3ccccc3[nH]2)cc1 (stereo not drawn)	-27%	-5%	-2%	18µM*	-69*	?
Cc1ccc(-c2csc(N(CCO)CCCn3c(C(F)(F)F)nc4cc(C(F)(F)F)ccc43)n2)cc1	-13%	-11%	-26%	?	25	?
CC1=NN(C(=O)c2ccoc2C)C(O)(C(F)(F)F)C1 (stereo not drawn)	3%	14%	3%	2.3µM*	-2	2.9µM*
O=C1C=C(c2ccc3c(c2)OCO3)C[C@@H](c2ccc(Cl)cc2)C1	-5%	-6%	10%	-12%	36	-12%
COc1ccccc1N(C(=O)c1ccncc1)c1nc(-c2ccc([N+](=O)[O-])cc2)cs1	-4%	-6%	-19%	16µM*	0	16µM*
COc1cccc(CNCCc2c[nH]c3ccccc23)c1OCc1ccccc1	?	21µM*	16µM*	9.2µM*	nt	7.3µM*
O=C(CSc1nc2nc[nH]c2c(=O)[nH]1)NCc1ccc(F)cc1	7%	nt	nt	nt	nt	nt
Nc1cccnc1S(=O)(=O)c1ccccc1	62%	24%	8%	18%	16	-12%
CCOc1ccc(CN2CCN(CCCc3ccccc3)CC2CCO)cc1 (stereo not drawn)	-9%	-15%	-5%	?	-52*	?
SMILES	ALOX12 inh	HT1080NT lethal	HT1080 IDH1KD tx	DT40 TDP1 no CPT	IL-1B inflam inh	TDP1 cell CPT
COc1ccc(OCc2cc(=O)c3ccc4c(c3o2)C=CC(C)(C)O4)cc1OC	?	7%	-2%	?	-12	16µM*
CC(=O)c1c(C)[nH]c(C(=O)Cn2cnc3c2c(=O)n(C)c(=O)n3C)c1C	-4%	nt	nt	nt	nt	nt
COc1ccc(Cl)cc1Nc1nc2ccc(C(=O)c3ccccc3)cc2n2cnnc12	?	nt	nt	-18%	nt	-12%
Cn1c(=O)c2c(-c3ccccc3)n(-c3ccccc3Br)cc2n(C)c1=O	-11%	-29%	-23%	5.2µM*	-1	4.6µM*
O=C1OC[C@@H]2CCCN2C(=O)[C@H](CC(=O)N(CCO)Cc2ccccc2)C/C=C\CC[C@H]1Cc1ccc(F)cc1	14%	-1%	-6%	?	-29	23µM*
O=C(CSc1nnc(CN2CCOCC2)n1-c1ccc(Cl)cc1)Nc1ccc2c(c1)OCO2	23%	-24%	-1%	-2%	-1	4%
Cc1cc(C)c(C)c(S(=O)(=O)N2CCN(C(C)c3nc4ccccc4c(=O)[nH]3)CC2)c1C (stereo not drawn)	-4%	nt	nt	nt	nt	nt
COc1ccc(Cl)cc1NC(=O)CN1C(=O)NC(Cc2c[nH]c3ccccc23)C1=O (stereo not drawn)	-24%	-4%	-5%	?	-57*	?
COc1cc(-c2[nH]ncc2CN2CCN(Cc3cccs3)CC2)cc(OC)c1OC	1%	-19%	-25%	21µM*	40	18µM*
Cc1ncccc1C(=O)N1CCCC(c2cc(C(=O)Nc3ccc(C(C)(C)C)cc3)no2)C1 (stereo not drawn)	0%	21µM*	?	12µM*	-19	13µM*
Cc1cccc(-c2ocnc2C(=O)NCCc2ccccc2C)c1	6%	nt	nt	nt	nt	nt
C=CCN1CCc2cc(O)c(O)cc2[C@H](c2ccccc2)C1	?	nt	nt	27µM*	nt	?
COc1ccc2cc(-c3[nH]ncc3CN3CCCN(c4ccccc4)CC3)ccc2c1	-24%	?	?	?	?	23µM*
CCOc1cc(CN(CC(=O)NC2CCCCC2)C2CC2)ccc1OC(F)F	3%	nt	nt	nt	nt	nt
NNc1ccc(F)cc1F	4.5µM*	nt	nt	nt	nt	nt
Cc1cccc(N2CCN(CC(=O)NCc3ccc(Cl)cc3)CC2)c1C	?	-16%	-27%	4.1µM*	-64*	?
CNCc1cn(C2CCN(Cc3c(OC)ccc(F)c3F)CC2)nn1	25%	nt	nt	nt	nt	nt
COc1ccc(NS(=O)(=O)c2ccc(C)c(C(=O)NCC(c3ccco3)N3CCCCC3)c2)cc1 (stereo not drawn)	0%	0%	2%	?	-6	?
Cc1ccc(CN(C(=O)c2ccco2)c2ccc(CC(=O)NCC3CCCO3)cc2)cc1 (stereo not drawn)	-18%	nt	nt	nt	nt	nt
Cc1ccc(Cn2c(C3CCN(C(=O)Cc4cccs4)CC3)n[nH]c2=O)cc1	-8%	nt	nt	nt	nt	nt
O=C(Cc1ccc(F)cc1)N1CCC2(CC1)CCN(Cc1cccs1)c1ccccc1O2	-5%	nt	nt	nt	nt	nt

Bioassay records deposited in PubChem BioAssay by National Center for Advancing Translational Sciences (NCATS).
